Only some compounds are listed: those with a hit (about 3.8% of all), similar ones and a draw of the others.
rat GALR2 ag: activates the rat galanin receptor 2. O08726. cell-based GALR2 agonist screen. activation, % at 10 µM. hit rate 0.5% among 16,000. AID 833; in the data active = activation above about 15%
Nox1 inh: inhibitors of human NADPH oxidase 1 (Nox1); Q9Y5S8; HT29 cells, luminol chemiluminescence ROS; inhibition, % at 6.7 µM; hit rate 0.81% among 16,000
S1P1 ag: S1P1 (human) receptor agonism. hit rate 1.5% among 16,000. activation, % at 4.5 µM. P21453. AID 1044. S1P1 agonist cell-based reporter assay; in the data active = activation above about 80%
Target sequence (P21453 whole entry, looked up): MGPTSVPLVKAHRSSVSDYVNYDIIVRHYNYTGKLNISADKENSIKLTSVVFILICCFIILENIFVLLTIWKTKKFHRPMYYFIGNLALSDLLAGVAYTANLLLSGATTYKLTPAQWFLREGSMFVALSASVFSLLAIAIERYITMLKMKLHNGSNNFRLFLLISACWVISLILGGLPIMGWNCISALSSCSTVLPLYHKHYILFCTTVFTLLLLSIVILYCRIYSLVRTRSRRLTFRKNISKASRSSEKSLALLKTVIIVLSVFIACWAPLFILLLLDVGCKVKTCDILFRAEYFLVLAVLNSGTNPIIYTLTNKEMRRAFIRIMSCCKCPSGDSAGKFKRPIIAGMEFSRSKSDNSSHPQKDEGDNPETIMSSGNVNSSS
NOTCH ag: NOTCH pathway agonism | NOTCH signaling luciferase reporter cells, luminescence | activation, % at 2.5 µM | hit rate 0.4% among 15,000 | AID 434982; in the data active = activation above about 2.2%
luminol inh ctr: quenches luminol chemiluminescence in Nox1 counter-screen. HRP/luminol/H2O2 chemiluminescence counterscreen. AID 1823. hit rate 0.4% among 16,000. inhibition, % at 6.7 µM; also: reference of the scale not given here
PME-1 Maybr inh: inhibitors of human PME-1 in Maybridge library | Q9Y570 | hit rate 0.5% among 16,000 | AID 2291 | recombinant PME-1, FP-Rh probe fluorescence polarization | inhibition, % at 9 µM; in the data active = inhibition above about 30%
An asterisk follows results filed as active; / = not tested or not shown. Rule as the data show it, unless noted: active = inhibition above about 75%; inactive = the rest.

SMILES	rat GALR2 ag	Nox1 inh	S1P1 ag	NOTCH ag	luminol inh ctr	PME-1 Maybr inh
COCCOc1ccc([N+](=O)[O-])cc1C(=O)O	-4.2	5.0	-6.4	/	-2.7	1.4
Oc1ccc2ccccc2c1N=Nc1ccc(N2CCCCC2)cc1	-13.6	56.8	17.4	0.5	18.6	12.5
CCCCOc1nc2c(c(=O)n(C)c(=O)n2C)n1Cc1ccc(Br)cc1	-2.6	-18.5	12.5	-0.7	3.7	-5.5
COc1ccc(C(=O)Nn2c(C)cc(=O)cc2C)cc1	-8.1	-56.5	6.8	0.0	2.1	0.7
Cc1cccc(C)c1NC(=O)CN1CCOCC1	-4.6	-78.1	20.7	0.3	2.5	-4.0
COC(=O)c1sccc1OC(=O)c1nn(-c2ccccc2)nc1C	-5.7	32.4	-0.8	-0.4	-6.0	6.6
CCOC(=O)CC1=CSC2=NCCN12	-6.4	-6.8	-11.6	0.1	-7.3	-2.4
NC(=O)c1cccc(CSCc2csc3ccccc23)c1	-4.7	-14.1	-3.3	-0.4	-2.9	0.9
N#CCSC1=CC(=O)CC(c2ccccc2)S1 (centres undefined)	-0.5	-46.1	90.5*	-0.2	2.8	1.5
CCN(CC)c1ccc(C#N)cc1	-8.6	4.3	-2.6	0.1	-6.1	5.3
N#CCC(=O)NNC(=O)c1ccccc1Cl	3.8	-50.3	-7.4	-0.2	-0.1	2.0
Cc1c(C(=O)Nc2ccccc2)sc(N)c1C(N)=O	-7.8	-18.7	-4.0	0.0	37.7	4.7
O=C1NCCN1CCNS(=O)(=O)c1ccc(S(=O)(=O)c2ccccc2)s1	5.0	-61.3	83.5*	-1.0	3.0	3.6
CCOC(=O)/C(=N\O)C1=CSC2=NNC(C)(C)N12	-1.0	-46.1	94.2*	-0.8	8.4	-55.1
COc1ccc(OCC(O)CNC(=O)c2ccc(C(F)(F)F)nc2C)cc1 (centres undefined)	-6.3	-38.6	-4.5	-0.7	2.2	-1.0
Cc1cc(Br)c(NC(=S)NNc2ccccc2)c(Br)c1	-3.1	99.5*	-23.2	0.0	6.8	11.4
C=CCn1c(SCc2n[nH]c(=S)n2C)nnc1-c1ccccc1	-5.1	4.1	-4.9	-0.6	82.0*	5.6
CNc1ccc(Cl)cc1C(=O)NC1CC(C)CC(C)(C)C1 (centres undefined)	5.3	-7.9	-5.0	2.6*	-1.1	1.1
CC(C)(C)OC(=O)NCCNC(=S)NCc1ccccc1	-7.0	-13.2	-1.7	0.3	-0.9	2.2
O=S(=O)(Cc1nc(-c2ccc3c(c2)OCCO3)cs1)c1ccc(Cl)cc1	-7.2	-45.0	-1.6	-0.9	-0.4	10.0
Cn1c(-c2cc(C(C)(C)C)nn2Cc2ccc(F)cc2)n[nH]c1=S	-5.7	4.7	-3.9	0.6	99.4*	6.7
COC(=O)c1ccc(S(=O)(=O)Nc2ccc(N3CCOCC3)cc2)n1C	-7.4	90.6*	3.8	0.1	39.6	1.2
Cc1nc(-c2noc(-c3ccc(C(F)(F)F)cc3)n2)cs1	-5.9	2.0	14.4	0.2	-4.8	0.3
O=C(NNc1nc(-c2cc3ccccc3o2)cs1)c1ccc(Cl)cc1	-2.5	37.2	9.7	-0.2	27.5	-1.4
O=C1c2ccccc2S(=O)(=O)N1CCS(=O)(=O)c1ccc(Cl)cc1Cl	-2.5	-37.0	90.6*	-0.9	2.4	2.4
SMILES	rat GALR2 ag	Nox1 inh	S1P1 ag	NOTCH ag	luminol inh ctr	PME-1 Maybr inh
O=C(NCCc1ccccc1)c1ccc2nonc2c1	-4.7	-22.2	1.9	-0.7	-0.3	2.5
O=c1ccc(-c2ccncc2)n[nH]1	23.2*	-46.4	-9.3	-0.9	-3.0	3.7
CCN(CC)c1ccc(/C=C/c2ccc([N+](=O)[O-])cc2C#N)cc1	-12.5	-2.7	104.0*	-0.1	-12.0	-2.0
CC(=O)c1ccc(NCN2C(=O)/C(=C\N(C)C)NC2=S)cc1	-7.0	100.0*	-7.1	-0.1	9.9	-2.1
COc1cc(CCC(=O)O)cc(OC)c1OC	-6.1	-43.2	-10.1	0.0	3.7	-2.9
O=C(Oc1ccccc1N1CCCCC1)c1ccco1	-6.0	82.8*	-14.4	-5.5	7.8	-2.0
N/C(=N/OC(=O)Nc1cccc(C(F)(F)F)c1)C1COc2ccccc2O1 (centres undefined)	-6.0	-5.3	-0.8	2.4*	-2.0	0.1
N#CCOc1nc(-c2ccccc2)cc(-c2ccco2)c1C#N	22.4*	-44.9	-49.9	-0.7	1.9	-4.2
O=C(/C(=C\c1ccccc1)n1ccnc1)c1ccccc1OCc1ccccc1	-8.9	-46.0	120.9*	/	4.5	6.7
CC1CC(=O)Nc2ccccc2N1S(=O)(=O)c1cn(C)cn1 (centres undefined)	-5.7	-64.0	120.8*	-0.7	2.6	-5.9

Source: PubChem BioAssay (The Scripps Research Institute Molecular Screening Center)
